CYP2C9 inh = human CYP2C9 inhibition | inhibition, % at 5 µM | CYP2C9 Supersomes, luciferin-H conversion, luminescence | AID 777 | 20% of 96,000 active | P11712;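 active = blocking of liver enzyme CYP2C9 beyond about 50% at 5 µM, limit read from the data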
CYP2C9 activ = activators of human CYP2C9 | activation factor at 5 µM | recombinant CYP2C9, luciferin-H conversion, luminescence; hits give high values; factor 1 = untreated enzyme, 0 = blocked | P11712 | 1.4% of 96,000 active;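 active = activation factor of 2 or more for CYP2C9 at a 5 µM dose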
sEH activator = activators of human soluble epoxide hydrolase | P34913 | purified human sEH enzymatic activity, activator screen | activation, % at 2 µM | 0.04% of 91,000 active; in the data active = activation above about 37%
sEH inhibitor = inhibitors of human soluble epoxide hydrolase. recombinant human sEH enzymatic activity assay. inhibition, % at 2 µM. 0.34% of 91,000 active. AID 707; in the data active = inhibition above about 80%
CYP2C19 activ = cytochrome P450 2C19 (human) activation; P33261; recombinant CYP2C19, luciferin-H EGE luminescence; hits give high values; 0 = fully inhibited enzyme, 1 = untreated enzyme; activation factor at 5 µM; 96,000 tested, under 10 active; AID 1025;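 active = activation factor of at least 2 at 5 µM in the primary screen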
CYP2C19 inh = inhibitors of human CYP2C19; P33261; CYP2C19 Supersomes, luciferin-H EGE luminescence, 30 min; inhibition, % at 5 µM; 21% of 96,000 active;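 active = CYP2C19 inhibition above a set limit at 5 µM in the primary screen, cut at about 50% in these data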
Of the large screens only hits and unclear results are named; the others gave an inactive call. Most compounds without a hit are left out; they make up all but 27% or so of the library.

Cc1cc(Br)ccc1OCC(=O)N(Cc1nc(-c2ccccc2)no1)C(C)C	none
Cc1ccc(/C=N\NC(=O)C2COc3cc4ccccc4cc3O2)o1 (configuration not stated)	none (no result: CYP2C9 inh, CYP2C9 activ, CYP2C19 activ, CYP2C19 inh)
O=C(CCC(=O)OCc1ccc(C(=O)Oc2ccccc2)cc1)Nc1cccc2ccccc12	none
N#Cc1c(-c2ccco2)nc(SCC(=O)Nc2cccc(Cl)c2)[nH]c1=O	CYP2C9 inh 99.0, CYP2C19 inh 60.5
COc1ccc(NC(=O)NS(=O)(=O)c2ccc(C)cc2)c(OC)c1	CYP2C9 inh 92
C=CCOn1c(=O)c(-c2ccc(OC)c(OC)c2)[n+]([O-])c2ccccc21	none
C=CCc1cccc2cc(C(=O)N(CC)CC)c(=O)oc12	CYP2C9 activ 2.2
CC(CC(C)C(=O)Nc1ccccc1C(C)(C)C)C(=O)O (configuration not stated)	none (no result: CYP2C9 inh, CYP2C9 activ, CYP2C19 activ, CYP2C19 inh)
CCOC(=O)/C(C(N)=NCc1ccco1)=C(/O)c1ccccc1	CYP2C19 inh 54.7
c1ccc(-c2nn3c(Cn4cnc5ccccc54)nnc3s2)cc1	CYP2C19 inh 78.8
CCOC(=O)N1CCN(Cc2nc3c(c(=O)n(C)c(=O)n3C)n2CCCc2ccccc2)CC1	CYP2C9 inh 70 (no result: sEH activator, sEH inhibitor)
CC(C)C(NC(=O)c1cccs1)c1nnc(SCC(=O)Nc2nccs2)n1C (configuration not stated)	none
O=[N+]([O-])c1cc(S(=O)(=O)C(F)(F)F)ccc1Sc1nc2ccccc2s1	CYP2C9 inh 51, CYP2C19 inh 63
COc1cccc(CNc2ccc3c(c2)ncn3C(C)C)c1OC	CYP2C9 inh 64.2, CYP2C19 inh 86.2
CC(=O)c1cccc(NC(=O)NC(C)c2ccncc2)c1 (configuration not stated)	CYP2C9 inh 93.8, CYP2C19 inh 85.0
CC1=C(C)CC(C(=O)NCc2ccc3c(c2)OCO3)C(C(=O)O)C1 (configuration not stated)	none
CN(C(=O)c1coc(=O)c2ccccc12)c1ccc(F)cc1	CYP2C9 inh 59 (no result: sEH activator, sEH inhibitor)
CCOC(=O)c1cnn(-c2ncnc3c2oc2ccccc23)c1N	none (no result: sEH activator, sEH inhibitor)
CCOC(=O)N1CCC(N2Cc3cccc(C(=O)Nc4ccc(CC)cc4)c3C2=O)CC1	CYP2C9 inh 100, CYP2C19 inh 94
Cn1c(=O)c2c(nc(Br)n2Cc2c(F)cccc2Cl)n(C)c1=O	none (no result: sEH activator, sEH inhibitor)
CN1CCN(c2nc(-c3ccccc3)cc(C(F)(F)F)n2)CC1	CYP2C19 inh 50.0
Cn1cc(CNC(=O)COc2ccc(Cl)cc2Cl)cn1	CYP2C19 inh 89
Cc1cc(C(=O)O)c2ccccc2n1	none
Cc1ccc(NC(=O)Cc2nnc(SCC(=O)c3ccc(Br)cc3)n2C)cc1	none
CCCn1c(SCC(=O)OCc2ccccc2)nc2c1c(=O)n(C)c(=O)n2C	none
O=C(CCNS(=O)(=O)c1cccc2nonc12)NC1CCCc2ccccc21 (configuration not stated)	CYP2C9 activ 2.4 (no result: sEH activator, sEH inhibitor)
Cc1ccc(NC(=O)c2cc([N+](=O)[O-])ccc2NCc2cccnc2)cc1	CYP2C9 inh 90.9, CYP2C19 inh 83.3
COC(=O)C1=C(C)N(Cc2cccnc2)C(=O)C1	none (no result: CYP2C9 inh, CYP2C9 activ, CYP2C19 activ, CYP2C19 inh)
COc1ccc(OC)c(-n2nnnc2SCC(=O)O)c1	none
O=C(c1cc2cc(Br)cc(Br)c2oc1=O)N1CCCc2ccccc21	none
CCCS(=O)(=O)N1CCN(C(=O)COc2ccc(OC)cc2)CC1	none
C=CCn1c(SCC(=O)NC(=O)NCc2ccco2)nc2sc(CC)cc2c1=O	CYP2C9 inh 71 (no result: sEH activator, sEH inhibitor)
COc1ccc(-n2cnnc2SCc2ncc(-c3ccccc3)o2)cc1	CYP2C19 inh 66.0
O=C(NCc1cccc(Cl)c1)c1cnccn1	none
O=S(=O)(c1ccc2c(c1)OCCO2)N(Cc1ccc(F)cc1)Cc1nnc(-c2cccs2)o1	CYP2C9 inh 87

Bioassay records from PubChem BioAssay.
